# Measurements as given in ChEMBL document CHEMBL2218924, “A broad activity screen in support of a chemogenomic map for kinase signalling research and drug discovery” (Biochem J, 2013).
# Tests used:
# [1] = biological target: T1, Serine/threonine-protein kinase BRSK1 (Homo sapiens) (UniProt Q8TDC3); details: at 1 µM
# T1 sequence (whole entry): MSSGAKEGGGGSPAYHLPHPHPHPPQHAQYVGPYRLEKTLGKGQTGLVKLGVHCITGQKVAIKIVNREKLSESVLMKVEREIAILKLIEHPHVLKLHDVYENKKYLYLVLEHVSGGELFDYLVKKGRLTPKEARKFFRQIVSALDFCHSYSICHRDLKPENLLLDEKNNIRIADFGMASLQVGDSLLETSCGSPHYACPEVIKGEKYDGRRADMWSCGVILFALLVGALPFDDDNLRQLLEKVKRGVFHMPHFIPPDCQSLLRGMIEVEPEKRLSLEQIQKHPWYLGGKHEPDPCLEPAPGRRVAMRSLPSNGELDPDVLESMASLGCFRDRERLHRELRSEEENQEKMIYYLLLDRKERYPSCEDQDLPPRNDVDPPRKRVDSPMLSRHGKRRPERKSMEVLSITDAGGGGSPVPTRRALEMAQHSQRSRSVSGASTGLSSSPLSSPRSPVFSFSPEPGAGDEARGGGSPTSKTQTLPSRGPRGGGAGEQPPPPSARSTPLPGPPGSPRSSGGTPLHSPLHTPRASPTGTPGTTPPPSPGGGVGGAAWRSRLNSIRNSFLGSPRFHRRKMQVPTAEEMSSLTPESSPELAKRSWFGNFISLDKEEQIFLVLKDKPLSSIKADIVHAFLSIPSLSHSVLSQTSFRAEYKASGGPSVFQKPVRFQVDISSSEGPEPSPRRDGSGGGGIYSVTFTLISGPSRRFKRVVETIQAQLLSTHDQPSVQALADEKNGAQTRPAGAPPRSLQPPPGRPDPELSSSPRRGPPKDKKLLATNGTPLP
# [2] = biological target: T1, Serine/threonine-protein kinase BRSK1 (Homo sapiens); details: at 10 µM
# [3] = biological target: T2, Serine/threonine-protein kinase BRSK2 (Homo sapiens) (UniProt Q8IWQ3); details: at 1 µM
# T2 sequence (whole entry): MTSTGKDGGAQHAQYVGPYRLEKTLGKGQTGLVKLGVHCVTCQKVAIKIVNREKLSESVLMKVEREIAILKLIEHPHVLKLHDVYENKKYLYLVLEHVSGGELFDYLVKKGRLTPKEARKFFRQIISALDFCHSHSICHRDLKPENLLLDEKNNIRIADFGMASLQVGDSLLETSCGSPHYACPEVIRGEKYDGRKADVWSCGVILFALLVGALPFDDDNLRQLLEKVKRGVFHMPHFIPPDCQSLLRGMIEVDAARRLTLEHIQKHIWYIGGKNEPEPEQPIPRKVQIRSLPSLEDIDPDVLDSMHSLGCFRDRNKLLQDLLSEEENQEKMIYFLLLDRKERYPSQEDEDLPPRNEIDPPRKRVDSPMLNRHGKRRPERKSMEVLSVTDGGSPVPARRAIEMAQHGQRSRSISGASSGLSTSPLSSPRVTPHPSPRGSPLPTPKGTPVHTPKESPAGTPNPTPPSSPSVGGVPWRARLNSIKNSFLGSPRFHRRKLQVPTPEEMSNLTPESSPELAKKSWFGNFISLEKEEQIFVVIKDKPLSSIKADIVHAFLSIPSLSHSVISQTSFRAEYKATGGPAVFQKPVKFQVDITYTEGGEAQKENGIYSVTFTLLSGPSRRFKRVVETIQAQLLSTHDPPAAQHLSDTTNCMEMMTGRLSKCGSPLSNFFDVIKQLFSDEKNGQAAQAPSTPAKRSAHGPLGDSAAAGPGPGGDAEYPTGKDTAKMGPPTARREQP
# [4] = biological target: T2, Serine/threonine-protein kinase BRSK2 (Homo sapiens); details: at 10 µM
# [5] = biological target: T3, Cyclin-dependent kinase 1/cyclin B1 (Homo sapiens) (UniProt P06493+P14635); details: at 1 µM
# [6] = biological target: T3, Cyclin-dependent kinase 1/cyclin B1 (Homo sapiens); details: at 10 µM
# [7] = biological target: T4, Cyclin-dependent kinase 2/cyclin A (Homo sapiens) (UniProt P24941+P20248+P78396); details: at 1 µM
# [8] = biological target: T4, Cyclin-dependent kinase 2/cyclin A (Homo sapiens); details: at 10 µM
# [9] = biological target: T5, Cyclin-dependent kinase 2/cyclin E (Homo sapiens) (UniProt P24864+P24941+O96020); details: at 1 µM
# [10] = biological target: T5, Cyclin-dependent kinase 2/cyclin E (Homo sapiens); details: at 10 µM
# [11] = biological target: T6, CDK3/cyclin E (Homo sapiens) (UniProt P24864+O96020+Q00526); details: at 1 µM
# [12] = biological target: T6, CDK3/cyclin E (Homo sapiens); details: at 10 µM
# [13] = biological target: T7, Cyclin-dependent kinase 5/CDK5 activator 1 (Homo sapiens) (UniProt Q00535+Q15078); details: at 1 µM
# Target sequence in this assay (Q00535 whole entry): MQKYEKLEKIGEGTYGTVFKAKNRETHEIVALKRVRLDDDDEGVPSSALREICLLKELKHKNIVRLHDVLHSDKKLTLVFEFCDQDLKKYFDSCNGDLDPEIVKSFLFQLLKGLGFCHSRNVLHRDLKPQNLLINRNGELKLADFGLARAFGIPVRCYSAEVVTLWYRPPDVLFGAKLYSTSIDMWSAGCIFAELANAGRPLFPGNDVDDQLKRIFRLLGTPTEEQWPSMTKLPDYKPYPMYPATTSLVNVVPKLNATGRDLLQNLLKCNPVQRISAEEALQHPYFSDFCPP
# Target sequence in this assay (Q15078 99-307 partner limits assumed): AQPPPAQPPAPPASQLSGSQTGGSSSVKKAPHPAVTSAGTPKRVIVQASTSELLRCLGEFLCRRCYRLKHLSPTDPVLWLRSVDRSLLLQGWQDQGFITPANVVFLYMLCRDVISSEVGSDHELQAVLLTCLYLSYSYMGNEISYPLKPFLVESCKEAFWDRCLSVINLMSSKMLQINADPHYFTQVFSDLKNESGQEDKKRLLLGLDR
# [14] = biological target: T7, Cyclin-dependent kinase 5/CDK5 activator 1 (Homo sapiens); details: at 10 µM
# [15] = biological target: T7, Cyclin-dependent kinase 5/CDK5 activator 1 (Homo sapiens); details: at 1 µM; remark: listed apart in the source
# [16] = biological target: T7, Cyclin-dependent kinase 5/CDK5 activator 1 (Homo sapiens); details: at 10 µM; remark: listed apart in the source
# Target sequence in this assay (Q00535 whole entry): as the sequence (Q00535 whole entry) above
# Target sequence in this assay (Q15078 99-307 partner limits assumed): as the sequence (Q15078 99-307 partner limits assumed) above
# [17] = biological target: T8, CDK6/cyclin D3 (Homo sapiens) (UniProt P30281+Q00534); details: at 1 µM
# [18] = biological target: T8, CDK6/cyclin D3 (Homo sapiens); details: at 10 µM
# [19] = biological target: T9, Cyclin-dependent kinase 7/ cyclin H (Homo sapiens) (UniProt P51946+P50613); details: at 1 µM
# [20] = biological target: T9, Cyclin-dependent kinase 7/ cyclin H (Homo sapiens); details: at 10 µM
# T3 sequence (P06493 whole entry, looked up): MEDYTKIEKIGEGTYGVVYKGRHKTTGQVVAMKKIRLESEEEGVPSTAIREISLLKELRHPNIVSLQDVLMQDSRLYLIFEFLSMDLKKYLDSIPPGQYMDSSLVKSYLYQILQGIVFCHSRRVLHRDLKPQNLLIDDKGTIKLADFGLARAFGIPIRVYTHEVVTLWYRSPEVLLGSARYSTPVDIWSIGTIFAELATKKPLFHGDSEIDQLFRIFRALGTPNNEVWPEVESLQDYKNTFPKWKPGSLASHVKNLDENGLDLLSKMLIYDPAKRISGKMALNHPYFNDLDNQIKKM
# T3 sequence (P14635 whole entry, looked up): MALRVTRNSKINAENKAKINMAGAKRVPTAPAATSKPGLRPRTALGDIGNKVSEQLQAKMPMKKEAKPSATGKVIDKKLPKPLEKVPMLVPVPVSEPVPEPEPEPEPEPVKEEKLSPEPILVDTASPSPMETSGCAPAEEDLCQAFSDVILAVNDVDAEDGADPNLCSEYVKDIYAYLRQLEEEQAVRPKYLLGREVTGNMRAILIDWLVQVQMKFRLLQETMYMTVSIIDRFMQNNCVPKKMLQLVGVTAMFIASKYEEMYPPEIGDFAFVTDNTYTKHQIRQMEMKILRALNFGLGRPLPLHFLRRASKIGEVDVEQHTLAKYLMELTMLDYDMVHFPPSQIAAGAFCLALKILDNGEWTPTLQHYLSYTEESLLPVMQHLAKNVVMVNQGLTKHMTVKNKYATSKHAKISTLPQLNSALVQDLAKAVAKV
# T6 sequence (O96020 whole entry, looked up): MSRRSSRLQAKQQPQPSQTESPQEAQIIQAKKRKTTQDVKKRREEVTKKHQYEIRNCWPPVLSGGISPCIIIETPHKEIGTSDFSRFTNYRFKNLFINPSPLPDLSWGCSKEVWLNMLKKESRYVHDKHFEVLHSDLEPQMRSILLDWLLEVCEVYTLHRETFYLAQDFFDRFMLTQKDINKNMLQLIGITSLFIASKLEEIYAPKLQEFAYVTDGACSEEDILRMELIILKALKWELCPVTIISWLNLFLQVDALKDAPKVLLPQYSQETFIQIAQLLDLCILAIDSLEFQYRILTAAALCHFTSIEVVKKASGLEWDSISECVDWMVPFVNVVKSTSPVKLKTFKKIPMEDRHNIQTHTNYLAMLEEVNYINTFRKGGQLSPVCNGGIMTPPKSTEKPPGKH
# T6 sequence (P24864 whole entry, looked up): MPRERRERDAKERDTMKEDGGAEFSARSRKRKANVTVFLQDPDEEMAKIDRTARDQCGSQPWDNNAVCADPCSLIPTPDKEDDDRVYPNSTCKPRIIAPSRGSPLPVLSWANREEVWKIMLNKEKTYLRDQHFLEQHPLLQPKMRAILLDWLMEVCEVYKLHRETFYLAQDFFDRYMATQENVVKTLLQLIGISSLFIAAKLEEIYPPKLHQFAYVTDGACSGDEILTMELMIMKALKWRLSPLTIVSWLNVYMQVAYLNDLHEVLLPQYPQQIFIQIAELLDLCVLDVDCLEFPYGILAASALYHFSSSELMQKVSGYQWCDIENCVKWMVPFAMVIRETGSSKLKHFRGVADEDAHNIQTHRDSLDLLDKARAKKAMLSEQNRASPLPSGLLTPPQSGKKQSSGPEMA
# T6 sequence (Q00526 whole entry, looked up): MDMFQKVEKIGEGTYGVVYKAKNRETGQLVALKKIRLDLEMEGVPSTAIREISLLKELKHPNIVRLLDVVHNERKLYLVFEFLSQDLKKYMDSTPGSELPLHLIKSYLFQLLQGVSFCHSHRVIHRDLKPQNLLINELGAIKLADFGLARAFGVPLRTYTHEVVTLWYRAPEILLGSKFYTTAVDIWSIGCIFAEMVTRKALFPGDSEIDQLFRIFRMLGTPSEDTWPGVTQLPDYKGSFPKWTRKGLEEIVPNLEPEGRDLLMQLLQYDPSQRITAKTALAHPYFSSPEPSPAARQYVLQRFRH
SMILES,residual activity [1] [%],residual activity [2] [%],residual activity [3] [%],residual activity [4] [%],residual activity [5] [%],residual activity [6] [%],residual activity [7] [%],residual activity [8] [%],residual activity [9] [%],residual activity [10] [%],residual activity [11] [%],residual activity [12] [%],residual activity [13] [%],residual activity [14] [%],residual activity [15] [%],residual activity [16] [%],residual activity [17] [%],residual activity [18] [%],residual activity [19] [%],residual activity [20] [%]
O=[N+]([O-])c1ccc(-c2nc(-c3ccc(F)cc3)c(-c3ccncc3)[nH]2)cc1,97,101,118,103,102,103,90,79,105,96,91,85,95,94,108,98,101,101,101,90
COc1cccc(-c2cc(=O)c3ccccc3o2)c1N,101,103,123,98,99,99,93,10,96,85,90,84,102,99,112,89,102,100,103,89
O=C1NC(=O)/C(=C\c2ccc3nccnc3c2)S1,59,65,78,77,79,31,132,47,94,98,96,68,96,64,97,74,91,86,89,80
CC(C)n1cnc2c(NCc3ccccc3)nc(NCCCO)nc21,105,100,110,99,90,55,58,11,39,8,71,23,40,8,53,8,94,86,62,12
CC(C)n1cnc2/c(=N/c3cccc(Cl)c3)nc(NCCO)[nH]c21,89,89,118,104,58,13,24,5,25,2,44,8,3,0,8,1,92,58,45,7
Nc1n[nH]c2nnc(-c3c(-c4ccccc4)nn4ccccc34)cc12,92,70,103,96,107,99,92,90,93,96,90,90,95,99,112,79,81,43,106,89
Ic1cccc(CSc2nnc(-c3ccncc3)o2)c1,84,87,113,97,18,14,85,68,41,32,70,57,5,4,8,3,80,73,93,72
O=C1NC(=O)c2c1c1c3ccccc3[nH]c1c1[nH]c3cc(Br)ccc3c21,82,55,69,32,92,74,84,82,63,67,88,77,55,62,83,68,87,58,99,94
CCN(CC)CCCCN1c2ccccc2Oc2ccc(Cl)cc21,88,105,131,126,119,96,132,102,116,106,117,94,99,102,100,105,108,103,89,105
CC[n+]1c(/C=C/N(C)c2ccccc2)n(-c2ccccc2)c2ccc(-c3nc4ccccc4s3)cc21,59,68,111,129,111,91,146,85,101,89,108,90,115,92,101,95,105,104,97,100
COc1ccc(S(=O)(=O)N(CCO)c2ccccc2CN(C)C/C=C/c2ccc(Cl)cc2)cc1,81,63,114,88,117,90,76,64,106,95,92,80,91,84,90,97,97,86,102,88
COc1cc2ncnc(N3CCN(C(=O)Nc4ccc(Oc5ccccc5)cc4)CC3)c2cc1OC,79,91,113,126,119,109,117,92,98,96,79,75,95,55,108,75,82,86,90,93
Oc1n[nH]c2nnc(-c3c(-c4ccccc4)nn4ccccc34)cc12,88,76,112,83,109,105,89,86,89,93,84,87,96,103,105,82,89,83,89,86
Nc1nc(Nc2ccc(S(N)(=O)=O)cc2)nn1C(=S)Nc1c(F)cccc1F,0,0,0,1,0,-1,-2,-1,-1,-2,-2,0,-2,-1,-2,-1,19,3,2,-2
COc1cc2ncnc(Nc3ccc(Oc4ccccc4)cc3)c2cc1OC,55,60,89,102,99,102,130,101,106,106,94,91,108,92,98,109,101,92,98,100
Cn1cc(/C=C2\C(=O)Nc3ccc(S(N)(=O)=O)cc32)c2ccccc21,23,3,36,19,34,39,68,46,67,52,69,34,42,17,33,34,93,56,13,4
COc1ccc(OC)c2c(=S)c3ccccc3[nH]c12,78,76,99,89,100,94,85,80,85,74,92,73,97,58,105,67,90,85,123,87
O=Nc1c(-c2c(O)[nH]c3ccccc23)[nH]c2ccccc12,13,12,10,5,35,19,19,5,6,-1,5,0,3,2,5,1,16,5,42,16
CCC(=O)Nc1ccc2ncnc(Nc3cccc(Br)c3)c2c1,55,17,97,63,114,107,135,101,106,104,101,78,102,113,79,101,84,81,86,95
O=C1NC(=O)/C(=C/c2ccc3c(c2)OC(F)(F)O3)S1,86,71,76,62,101,104,140,96,102,113,104,89,102,91,101,94,98,90,88,86
O=C(Nc1cccc(Nc2nccc(Nc3cccc(C(F)(F)F)c3)n2)c1)C1CC1,26,27,93,40,96,102,127,93,94,97,98,72,94,98,107,98,102,39,92,86
O=C1c2ccccc2-[n+]2ccc3c([nH]c4ccccc43)c21,75,74,112,89,112,107,84,77,92,97,87,81,72,82,108,82,87,82,99,83
CC(=O)O/N=C1\C(=C2\C(=O)Nc3cc(Br)ccc32)Nc2ccccc21,48,24,52,21,90,34,60,24,42,9,12,2,35,10,60,9,91,54,78,45
COc1ccc(CNc2nc(N(CCO)CCO)nc3c2ncn3C(C)C)cc1,91,92,114,99,81,26,24,3,18,0,52,9,11,2,18,2,91,77,94,36
Cc1nc(-c2ccccc2)c(-c2ccncc2)o1,103,85,120,96,104,92,97,92,104,95,92,91,96,94,129,93,110,86,105,96
